Test results from PubChem BioAssay AID1766 (National Center for Advancing Translational Sciences (NCATS), 2009).
Screen size: about 290,000 compounds; fewer than 10 were called active. Inconclusive results (about 3%) are left out. The call rests on the fitted dose curve; in most records, active means well fitted curve in the direction sought with a large enough effect in the polarisation (not every such curve was filed as active); inconclusive means small, poorly fitted or top-dose-only effect, or effect the other way, or a change in a side signal; inactive means no such curve, though single readings can be large or run the other way; the % refers to the polarisation. A selection follows.

Test: qHTS Assay for Inhibitors Targeting the Menin-MLL Interaction in MLL Related Leukemias: Competition With Fluorescein Labeled MLL-derived Peptide
Settings: Fluorescence polarization, fluorescein-MLL peptide displacement from menin; series mostly up to 61.4 µM
Source text: qHTS Assay for Inhibitors Targeting the Menin-MLL Interaction in MLL Related Leukemias NIH Chemical Genomics Center [NCGC] NIH Molecular Libraries Probe Centers Network [MLPCN] MLPCN Grant: MH084875-01A1 Assay Submitter (PI): Jolanta Grembecka, Tomasz Cierpicki, University of Virginia Translocations of the MLL (Mixed Lineage Leukemia) gene are frequently found in human leukemias affecting both children and adults. Fusion of MLL to one of more than 60 genes results in generation of oncogenic proteins upregulating Hox genes, which are vital to blood cell development. Patients harboring fusion of the MLL gene suffer from aggressive leukemias and respond poorly to available therapies. All of the oncogenic fusion proteins have a preserved N-terminal fragment of MLL that has been identified to interact with menin. It has been recently discovered that association with menin is critical to the leukemogenic activity of the MLL fusion oncoproteins. Selective targeting of the menin-MLL interaction could provide an attractive therapeutic approach to develop novel drugs for MLL-related leukemias. Small molecules blocking the menin-MLL interaction should reverse the oncogenic potential of MLL fusion proteins. We have developed and optimized a fluorescence polarization-based assay for the identification of Menin-MLL inhibitors. The assay was run employing two different MLL-derived peptides. The present assay uses a 12 amino acid peptide labeled with fluorescein at its N-terminus. This peptide consists of the menin high affinity binding motif from MLL and is potently bound by menin. Another peptide with a mutated sequence, labeled with Texas Red, was used in parallel as a less stringent screen for inhibitors.
The Menin protein, the MLL-wild type (w.t.) derived peptide (N-terminal 12 amino acids), the MLL-derived peptide labeled with Texas Red and the MLL-w.t. peptide labeled with Fluorescein were kindly supplied by laboratory of Dr. Jolanta Grembecka, University of Virginia. All protein and peptide solutions were stored in single use aliquots at -80C. The Eu3+ Cyrptate-conjugated mouse monoclonal antibody anti-6 Histidine (Eu3+-AB) and the Streptavidin-XL665 conjugate (XL665) were purchased from Cisbio International (Bedford, MA). All antibody and XL665 conjugate solution stocks were stored in single use aliquots at -20C. The Buffer components for all assays were purchased from Sigma-Aldrich (St. Louis, MO) and Invitrogen (Carlsbad, CA). FP Assay Reagents: 1. FP reaction buffer: 50 mM Tris-HCl pH 7.5, 50 mM NaCl, 1mM DTT. Before use, 0.05% BSA is added. 2. Menin protein, MLL-w.t. labeled with fluorescein, MLL-mutant peptide labeled with texas red. Stored in singe use aliquots at -80C. 3. MLL-w.t. unlabeled peptide as positive control: 10 uM final in FP buffer. FP Assay Procedure: 1. Prepare Menin at 200 nM, MLL-w.t.-fluorescein at 25 nM, and MLL-mutant-texas red at 50 nM mixture in FP buffer. 2. Prepare Menin at 200 nM, MLL-w.t.-fluorescein at 25 nM, MLL-mutant-texas red at 50 nM, and 10 uM MLL-w.t. unlabeled mixture in FP buffer. 3. Prepare MLL-w.t.-fluorescein at 25 nM and MLL-mutant-texas red at 50 nM mixture in FP buffer. 3. Dispense 4 ul per well of reagent in step 1 in columns 2, 4 - 48 in a black 1536 well plate, dispense 4 ul per well of reagents from steps 2 and 3 in columns 1 and 3 respectively. Incubate plate at ambient for 15 minutes. 4. Transfer 23 nl per well of compound to plate and incubate at ambient for 1 hr. 5. Read fluorescence polarization for each label using the PerkinElmer Envision. Envision protocol for fluorescein: FITC FP Dual Enh Mirror, Excitation filter 480, Emission filter (1) P-pol 535, Emission filter (2) S-pol 535 Envision protocol for texas red: FP Dual Enh Mirror, Excitation filter 555, Emission filter (1) P-pol 632, Emission filter (2) S-pol 632

Row | Structure (SMILES) | FP activity change
1 | Cc1ccc(-c2noc(C3CCCN(C(=O)c4cccc(Cl)c4)C3)n2)o1 (stereo not drawn) | inactive
2 | CS(=O)(=O)N1CCc2nc(-c3ccccc3)sc2C1 | inactive
3 | Cc1cc(C)c(NC(=O)CN2CCCCCC2)c(C)c1 | inactive
4 | COc1ccccc1-c1sc2ccccc2c1-c1ccc(C(C)=O)cc1 | inactive
5 | CCCC(C(=O)NC1CCCC1)N(C(=O)Cn1nnc(-c2ccc(C)o2)n1)c1cccc(O)c1 (stereo not drawn) | inactive
6 | Cc1ccc(CSc2nsc(C)c2C#N)cc1 | inactive
7 | Cn1cc(S(=O)(=O)Nc2ccc(Cl)cc2Cl)c(=O)n(C)c1=O | inactive
8 | CCc1ccc(C(=O)NN=C2CCCCCC2)s1 | inactive
9 | CCOc1ccccc1N1C(=O)CC(Sc2nccc(C)n2)C1=O (stereo not drawn) | inactive
10 | COc1cccc(-c2noc(C3CCCN(C(=O)c4ccc(F)cc4)C3)n2)c1 (stereo not drawn) | inactive
11 | O=S(=O)(Cc1cc(Cl)nc(-c2cccnc2)n1)c1ccccc1 | inactive
12 | Cc1noc(C)c1-c1ccc2ncnc(NCc3ccc4[nH]ccc4c3)c2c1 | inactive
13 | CCN(CC(=O)NCC(=O)Nc1cccc(C)c1C)Cc1ccccc1 | inactive
14 | CCCSc1nc2sc3c(c2c(=O)n1-c1ccc(OC)cc1)CCN(C)C3 | inactive
15 | COc1ccccc1-c1cnn2c(N3CCOCC3)cc(C)nc12 | inactive
16 | CCC1CCCCN1C(=O)CSc1nc2c(c(=O)n1C)SC(C)C2 (stereo not drawn) | inactive
17 | C=CCNC(=S)/N=c1/ccccn1Cc1ccccc1 | inactive
18 | COc1cc2ccccc2cc1C(=O)N(CCN(C)C)c1nc2c(F)cccc2s1 | inactive
19 | CC1CN(C(=O)CCC(=O)NC2CCN(Cc3ccccc3)CC2)c2ccccc2O1 (stereo not drawn) | inactive
20 | COc1ccc(CC(=O)N/N=C/c2cc([N+](=O)[O-])cc(Br)c2O)cc1 | inactive
21 | O=C(Nc1ccccc1)c1ccc2c(c1)OCCCO2 | inactive
22 | Cc1ccc(NC(=O)NC(=O)c2ccccc2)cc1F | inactive
23 | COc1ccccc1CN1CCCC(N2CCN(c3ccc(F)cc3)CC2)C1 (stereo not drawn) | inactive
24 | Cc1[nH]c(C)c(S(=O)(=O)N2CCN(c3cccc(C(F)(F)F)c3)CC2)c1C(=O)N1CCCCC1 | inactive

Row | Structure (SMILES) | FP activity change
25 | COc1cccc(N(C(=O)c2snc(C(N)=O)c2N)C(C(=O)NCC2CCCO2)c2c[nH]c3ccccc23)c1 (stereo not drawn) | inactive
26 | COc1ccccc1OCCOc1ccc(/C=C2\C(=N)N3N=C(C)SC3=NC2=O)cc1 | inactive
27 | C=C1CCN(Cc2ccc(OC)cc2)S(=O)(=O)c2ccccc21 | inactive
28 | CC1Sc2ccc(S(=O)(=O)CCC(=O)NCc3ccccc3Cl)cc2NC1=O (stereo not drawn) | inactive
29 | CC(O)c1ccc(OCCN(C)c2ccccn2)cc1 (stereo not drawn) | inactive
30 | CC(O)COc1ccccc1 (stereo not drawn) | inactive
31 | CN(CC(=O)Nc1ccc(F)cc1)C(=O)c1ccc(-c2ccc(Cl)cc2)o1 | inactive
32 | CC(C)[C@@H]1COC(c2cccc(C3=N[C@H](C(C)C)CO3)c2)=N1 | inactive
33 | COc1ccc(OCc2cc(C(=O)N3CCCC3)no2)c2ccccc12 | inactive
34 | c1cnc(N2CCN(c3ccc4ccccc4n3)CC2)nc1 | inactive
35 | Cc1cc(=O)n2[nH]c(-c3cccc(Cl)c3)cc2n1 | inactive
36 | CCCCCC(O)(CCN1CCCCC1)c1ccccc1 (stereo not drawn) | inactive
37 | Cc1cc(C)cc(OCC(=O)NC(C)c2ccccc2)c1 (stereo not drawn) | inactive
38 | O=c1[nH]cccc1-c1nc2ccccc2n1Cc1ccc(Cl)cc1 | inactive
39 | CCCc1cc(=O)n2[nH]c(C)c(-c3ccc(Cl)cc3)c2n1 | inactive
40 | O=C1CCN(CCc2ccccc2)CCN1CCOc1ccccc1 | inactive
41 | Cc1cc(C)c(C#N)c(Nc2cccc(Br)c2)n1 | inactive
42 | O=C(NCCS(=O)(=O)N1CCN(c2ccccc2F)CC1)c1ccc(Br)o1 | inactive
43 | CCc1ccccc1OCC(=O)Nc1ccc2c(c1)OCCO2 | inactive
44 | Oc1ccc(C2Nc3cccc4cccc(c34)N2)cc1 | inactive
45 | Cc1ccc(-c2csc(NC3OC(=O)c4ccccc43)n2)cc1 (stereo not drawn) | inactive
46 | Cc1n[nH]c(=O)c2c1nnn2Cc1ccc(F)cc1 | inactive
47 | COc1ccc(NC(=O)C/C(C)=N/NC(=O)c2cnccn2)cc1Cl | inactive
48 | CS(=O)(=O)N1CCN(C(=O)CSc2ccccc2)CC1 | inactive

Row | Structure (SMILES) | FP activity change
49 | COc1ccc2c(c1)c(C(=O)N/N=C/c1cccs1)c(C)n2C | inactive
50 | CC(C)OC(=O)c1ccc(COc2ccc3ccc(=O)oc3c2)o1 | inactive
51 | CNC(=O)c1sc(Nc2ccc(OCc3ccccc3)cc2)nc1C | inactive
52 | Cc1cccc(C)c1NC(=S)N1CCCCCC1 | inactive
53 | Cc1ccc(O)c(CNc2nc3ccccc3[nH]2)c1 | inactive
54 | COCCNC(=O)c1ccc2nc(Cc3ccc(OC)c(OC)c3)oc2c1 | inactive
55 | CCCc1cc(=O)[nH]c(SCC(=O)N2C(C)CCCC2C)n1 (stereo not drawn) | inactive
56 | COc1cc(CNCc2ccc(OC)c3ccccc23)cc(OC)c1OC | inactive
57 | Cc1ccc2oc(C(=O)N3CCN(C)C[C@@H]3C(C)C)c(C)c2c1 | inactive
58 | O=C(Nc1cccc(C(F)(F)F)c1)c1cc(Br)cc(Br)c1O | inactive
59 | CC(C)(C)c1ccc(SCCc2ccncc2)cc1 | inactive
60 | COc1ccc(C(C(=O)NC(C)(C)C)N(Cc2ccc(F)cc2)C(=O)CCC(=O)Nc2cc(C)on2)cc1 (stereo not drawn) | inactive
61 | CCOC(=O)c1ccc(NC(=O)Cc2cccs2)cc1 | inactive
62 | CCOc1ccc(N/C=C/C(=O)c2ccccc2)cc1 | inactive
63 | COc1ccc(N2CCN(S(=O)(=O)CCNC(=O)C34CC5CC(CC(C5)C3)C4)CC2)cc1 | inactive
64 | COc1ccc(/C=N/OCc2ccccc2C#N)c(OC)c1 | inactive
65 | CCn1c(SCC(=O)NC2CC2)nnc1-c1ccccc1OC | inactive
66 | COc1cc2ccccc2cc1C(=O)Nc1ccccc1C | inactive
67 | CSCCNC(=O)c1ccc2nc(Cc3ccccc3F)oc2c1 | inactive
68 | CC(c1ccccn1)N(C)C(=O)c1ccc2nc(Cc3cccc(Cl)c3)oc2c1 (stereo not drawn) | inactive
69 | CCCOc1ccc(/C=N/NC(=O)C2CC2)c(OCCC)c1 | inactive
70 | O=C(CN1CCc2cc3c(cc2C1)OCCCO3)Nc1ccccc1 | inactive
71 | CCn1cc(/C=C(\NC(=O)c2cc(OC)c(OC)c(OC)c2)C(=O)N2CCN(C)CC2)c2ccccc21 | inactive
72 | COc1cccc(NC(=O)C2CCCN(c3ncnc4c3nc3n4CCCCC3)C2)c1 (stereo not drawn) | inactive

Row | Structure (SMILES) | FP activity change
73 | CCCc1ccc(OCCNC(=O)c2ccccc2Br)cc1 | inactive
74 | O=S(=O)(NCc1ccc(Cl)cc1Cl)c1cccs1 | inactive
75 | CC(CN1CCCCC1)c1ccccc1 (stereo not drawn) | inactive
76 | COc1ccc(/C(C)=N\NC(=O)c2ccc(-c3ccccc3)cc2)c(F)c1 | inactive
77 | Cc1ccccc1NC(=O)CSc1nc2ccc(Nc3nc(N4CCOCC4)nc(N4CCOCC4)n3)cc2s1 | inactive
78 | CCOC(=O)Nc1ccc2c(c1)N(C(=O)CCCl)c1ccccc1[S@]2=O | inactive
79 | CSc1nccc(NC(=O)c2ccc(C(C)(C)C)cc2)n1 | inactive
80 | O=C(c1cc(COc2cccc(C(F)(F)F)c2)on1)N1CCSCC1 | inactive
81 | Oc1ccccc1-c1cc(-c2ccc(Cl)cc2)n[nH]1 | inactive
82 | CC1CCC2CCCCC2N1C(=O)c1cc([N+](=O)[O-])cc([N+](=O)[O-])c1 (stereo not drawn) | inactive
83 | Cc1ccc(C(=O)Nc2nnc(C3=COCCO3)o2)cc1C | inactive
84 | N#C[C@]1(S(=O)(=O)c2ccccc2)C[C@@H]2ON=C(c3cccc(Br)c3)[C@@H]2C1 | inactive
85 | O=C(N/N=C/c1cccc(OCc2ccccc2)c1)c1ccc(Br)o1 | inactive
86 | N#CC(C#N)=CN=c1ccn(Cc2ccc(Cl)cc2Cl)cc1 | inactive
87 | FC(F)(F)C1CCCN(c2nsc3ccccc23)C1 (stereo not drawn) | inactive
88 | N=c1oc2ccccc2cc1C(=O)NCc1ccccc1 | inactive
89 | COCCCNc1nc2c(-c3cccc(C)c3)nnn2c2ccc(Cl)cc12 | inactive
90 | O=C(NCCNc1ccccc1[N+](=O)[O-])c1ccccc1F | inactive
91 | N#CCc1ccc(NC(=O)c2ccccc2C(=O)Nc2ccc(CC#N)cc2)cc1 | inactive
92 | CCn1cc(CN2CCC(C(=O)Nc3cccc(-c4cccc(Cl)c4)c3)CC2)c(C)n1 | inactive
93 | Cc1ccc(CCNC(=O)c2ccc3nc4ccccc4c(=O)n3c2)cc1 | inactive
